The panel holds about 83,000 compounds, 20% with a hit somewhere; the sample as a whole holds those more often.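 Cells were grown in 96-well plates and exposed to the test compound at a single concentration for 48 hours; results are reported as percent growth, with values below 10 considered active.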 Unmarked numbers belong to inactive results. Active and inactive are the calls of the source.
Test system: HL-60(TB) leukemia
Test: NCI-60 one-dose screen, 48 h (100 = growth as untreated, 0 = no growth, -100 = all killed)
Conditions: 10 µM unless noted

Row | Structure (SMILES) | growth
1 | C=C1CCC2C3(C)COC(c4ccc(F)cc4)OC3CCC2(C)C1C/C=C1/C(=O)OCC1O (centres undefined) | 0.0909% (active)
2 | CN1C(=O)N(C)C2SC(N/N=C/C=C/c3ccccc3)=NC21 (centres undefined) | 30.4%
3 | COc1cc2oc(-c3cccc(C(=O)Nc4ccc(Cl)cc4)c3)cc(=O)c2c(OCCNC(=O)[C@@H](N)CCC(=O)O)c1OC | 81.6%
4 | Cc1cc2c(cc1Cl)C(=O)/C(=C/c1ccc(F)cc1)O2 | 101%
5 | CC(=O)Oc1ccc(/C=C/C(=O)N[C@@H](Cc2ccccc2)C(O)C(=O)NCc2ccccc2)cc1OC(C)=O (some centres undefined) | 79.4%
6 | Cc1nc2sccn2c1-c1nnc(SCC(C)C)o1 | 93.2%
7 | c1n[nH]cc1-c1nc2ccc3cn[nH]c3c2c2c1CCCC2 | 94.4%
8 | CCCn1c(NC(=O)c2cccc(C(N)=O)c2)nc2ccc(CN3CCCCC3)cc21 | 72.9%
9 | Cc1ccc(-c2ccc(SCC(=O)Nc3ccc(S(N)(=O)=O)cc3Br)nn2)cc1 | 100%
10 | COc1ccc(NC(=O)CSc2nnc(-c3ccc4nc(-c5ccc(Cl)cc5)[nH]c4c3)o2)cc1 | 63%
11 | COc1ccc(-c2nc(SC(C)C)nc(NCCc3c[nH]c4ccccc34)c2C#N)cc1 | 31.6%
12 | COC(=O)c1c(C(=O)OC)c2c3ccccc3c3ccccc3n2c1C(=O)C(F)(F)F | 107%
13 | N#Cc1ccc(C(=O)CSc2nc3c(c(Nc4ccc(S(N)(=O)=O)cc4)n2)CCC3)cc1 | 101%
14 | C=C1CCC2C3(C)COC(c4cc(F)cc(F)c4)OC3CCC2(C)C1CC(O)C1=CCOC1=O (centres undefined) | 61.2%

— PubChem BioAssay (NCI)
